# Screening results: PubChem, several laboratories
# GLD-1 TGE inh = GLD-1-TGE RNA interaction inhibition (C. elegans). Q17339. hit rate 0.44% among 320,000. inhibition, % at 5.96 µM. purified GLD-1 + fluorescein TGE RNA, fluorescence polarization;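 active = percent inhibition above a per-plate cutoff, the plate mean of test compounds plus 3 SD, cut at about 30% in these data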;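 also: 0% = DMSO wells with GLD-1 and probe and 100% = wells lacking GLD-1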
# MCL1-BIM inh = inhibitors of human MCL1 binding to BIM-BH3 peptide; GST-MCL1 / FITC-Bim-BH3 fluorescence polarization; inhibition, % at 10.9 µM; hit rate 0.68% among 320,000; AID 2057;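 active = inhibition above the mean inhibition of all tested compounds plus 3 SD, set per campaign, cut at about 40% in these data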;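 also: 0% = DMSO wells and 100% = unlabeled Bim-BH3 peptide control; higher means more loss of mP so more displacement of Bim peptide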
# Target sequence (Q07820 whole entry, looked up): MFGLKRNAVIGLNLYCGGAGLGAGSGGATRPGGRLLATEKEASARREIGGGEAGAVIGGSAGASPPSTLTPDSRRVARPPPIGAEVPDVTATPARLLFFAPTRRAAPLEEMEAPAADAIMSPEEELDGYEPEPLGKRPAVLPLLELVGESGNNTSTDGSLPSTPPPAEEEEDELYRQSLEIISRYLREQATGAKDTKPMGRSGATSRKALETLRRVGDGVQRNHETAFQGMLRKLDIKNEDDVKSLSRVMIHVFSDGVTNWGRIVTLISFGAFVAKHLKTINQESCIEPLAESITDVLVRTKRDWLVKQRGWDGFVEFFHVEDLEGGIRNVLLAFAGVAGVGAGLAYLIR
# Bcl-xL primary = inhibitors of human Bcl-xL; inhibition, % at 10.9 µM; GST-Bcl-xL / FITC-Bim BH3 peptide fluorescence polarization; AID 2129; hit rate 0.7% among 320,000; Q07817;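 active = inhibition above the mean of all tested compounds plus 3 SD, cutoff set per campaign, cut at about 30% in these data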;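 also: 0% = DMSO wells and 100% = unlabeled Bim-BH3 peptide competitor; inhibitors lower millipolarization by displacing the labeled peptide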
# Target sequence (Q07817 whole entry, looked up): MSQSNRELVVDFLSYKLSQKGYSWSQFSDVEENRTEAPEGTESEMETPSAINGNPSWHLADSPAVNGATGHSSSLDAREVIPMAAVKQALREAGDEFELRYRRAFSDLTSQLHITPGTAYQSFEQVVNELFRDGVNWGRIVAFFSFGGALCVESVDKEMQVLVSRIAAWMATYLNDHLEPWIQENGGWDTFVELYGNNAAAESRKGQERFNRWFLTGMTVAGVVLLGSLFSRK
# IDE cell inh = inhibits human insulin-degrading enzyme in HEK cells; P14735; FAbetaB cleavage, fluorescence polarization; inhibition, % at 5.59 µM; hit rate 0.41% among 320,000; AID 434962;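 active = percent inhibition above the average of all tested compounds plus 3 SD, set per screening campaign, cut at about 16% in these data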;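 also: IDE supplied by intact live HEK cells; FP after avidin binding of uncleaved biotin substrate so inhibition keeps polarization high; 0% = DMSO wells and 100% = 60 µM reference IDE inhibitor Ii1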
# MEX-5 binding = C. elegans MEX-5 TCR-2 RNA binding activity; MEX-5/FITC-TCR2 RNA binding, fluorescence polarization; stronger effect = lower value; activity score (negative = inhibition of binding), % at 10 µM; hit rate 0.38% among 300,000; Q9XUB2;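 active = inhibition past about -25% in most replicates, and total fluorescence under double the plate's negative control median, limit read from the data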;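 also: 0% = DMSO and -100% = 5 µM competing unlabeled TCR2 RNA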
# IDE act = IDE (human) activation, cell-based; P14735; HEK cells, FAbeta-B cleavage, fluorescence polarization; 0% vehicle, 100% cell-free pure enzyme wells; activation, % at 5.96 µM; hit rate 0.073% among 340,000;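 active = activation above the mean of all tested compounds plus 3 SD, set per screening campaign, cut at about 17% in these data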
# BCLXL inh confirm = Bcl-xL (human) inhibition, MCL1 counter-screen confirmation. shares compounds with MCL1-BIM inh. GST-Bcl-xL / FITC-Bim BH3 peptide FP binding. inhibition, % at 10.9 µM. hit rate 54% among 1,700;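 active = inhibition above a cutoff equal to the mean inhibition of all tested compounds plus 3 SD, cut at about 30% in these data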;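 also: 0% = DMSO wells and 100% = unlabeled Bim BH3 control peptide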
# MCL1 BIM confirm = confirmation of human MCL1 and BIM-BH3 interaction inhibitors; hit rate 61% among 1,700; inhibition, % at 10.9 µM; AID 2168; GST-MCL1 / FITC-Bim-BH3 fluorescence polarization; shares compounds with MCL1-BIM inh;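 active = inhibition above the average of all tested compounds plus 3 SD, cut at about 40% in these data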;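 also: 0% = DMSO wells and 100% = unlabeled Bim-BH3 control peptide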
# GLD1 RNA confirm = GLD-1 TGE RNA interaction inhibition, confirmation; inhibition, % at 5.96 µM; shares compounds with GLD-1 TGE inh; hit rate 10% among 550; GLD-1/FL-TGE RNA fluorescence polarization, biochemical;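 active = average inhibition across triplicates above the hit cutoff set in the primary screen, cut at about 32% in these data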;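 also: 0% = GLD-1 with RNA probe and DMSO and 100% = wells lacking GLD-1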
# The depositor's hits bear a star; / = not tested or not shown. Only some compounds are listed: those with a hit (about 1.5% of all), similar ones and a draw of the others.
SMILES,GLD-1 TGE inh,MCL1-BIM inh,Bcl-xL primary,IDE cell inh,MEX-5 binding,IDE act,BCLXL inh confirm,MCL1 BIM confirm,GLD1 RNA confirm
COc1cccc(N/C=C/C(=O)c2ccc(Br)cc2)c1,0,-5,0,-3,-1,4,/,/,/
COc1ccccc1C1C2=C(CCCC2=O)N(CC(=O)O)C2=C1C(=O)CCC2,58*,47*,48*,0,-4,-3,9,12,-1
CC(C)CCN(C)C1CCN(C(=O)Nc2c(F)cccc2F)CC1,35*,32,37*,-2,3,4,/,/,-4
Cc1c(NC(=O)C(C)OC(=O)c2cc(-c3cccc4ccccc34)nc3ccccc23)c(=O)n(-c2ccccc2)n1C (stereo not given),38*,86*,75*,-5,0,15,26,30,3
Nc1cc(S(=O)(=O)Nc2ccccc2Cl)ccc1N1CCCCC1,2,/,/,-4,/,-1,/,/,/
Cc1cc2ccccc2n1CCNC(=O)COc1ccccc1,72*,63*,41*,3,1,6,26,28,11
Clc1cccc(C2Nc3cccc4cccc(c34)N2)c1,32*,46*,27,0,-4,2,25,41*,1
O=C1CC(c2ccc(O)c(O)c2)Oc2cc(O)cc(O)c21 (stereo not given),4,20,7,1,5,3,/,/,/
CCOC(=O)C1=C(C)NC(C)=C(C(=O)OCC)C1C(=O)OCC(N)=O,57*,110*,77*,6,2,6,5,8,-7
O=C(COc1ccc(Cl)cc1)NCc1n[nH]c(=O)c2ccccc12,0,0,3,-15,0,1,/,/,/
N#CC(c1nc2ccccc2nc1N1CCCC1)S(=O)(=O)c1ccccc1 (stereo not given),40*,70*,66*,0,-3,2,75*,76*,27
COc1ccccc1CNCC(=O)Nc1ccc(N(C)C)cc1,50*,86*,71*,2,-5,6,61*,61*,-2
COC(=O)c1coc(-c2ccc(C)cc2)c1C(=O)OC,-1,4,4,-7,-3,2,/,/,/
S=C(Nc1ccc2nc(-c3ccccn3)c(-c3ccccn3)nc2c1)N1CCOCC1,40*,87*,60*,2,-15,3,31*,37,6
Cc1ccccc1CN(CC1CCC(C(=O)O)CC1)C(=S)Nc1ccccc1F (stereo not given),-1,4,0,3,0,3,/,/,/
CCCC(=Nc1ccc(N)cc1)C1=C(O)C(C(=O)OC)C(C)(C)CC1=O (stereo not given),33*,49*,44*,2,-1,4,/,/,6
CCN(CC)C(=O)C1=C(C)NC(=O)NC1c1ccccc1F (stereo not given),40*,66*,51*,0,-10,/,23,27,6
O=C(NCCN1CCOCC1)c1ccc(Cl)c(S(=O)(=O)NCc2ccccc2)c1,-1,/,/,-3,/,-1,/,/,/
CCOC(=O)Cn1c(=O)c(-c2cc(Br)ccc2N)nc2ccccc21,37*,82*,70*,-3,-38*,6,108*,132*,50*
COc1ccc2[nH]c(C)c(CCN(Cc3cccs3)C(=S)Nc3cccc(F)c3)c2c1,53*,63*,59*,5,-2,3,22,21,2
CCOC(=O)C1=C(C)OC(N)=C(C#N)C1c1cc(C)sc1C (stereo not given),-3,8,8,0,0,-1,/,/,/
C#CCOc1ccc(C2C(C#N)=C(N)Oc3cc(O)ccc32)cc1 (stereo not given),-2,-23,-4,-4,2,-10,/,/,/
O=C(O)c1ccc(N2CCCCCC2)c(N2C(=O)c3ccccc3C2=O)c1,4,2,7,1,-2,1,/,/,/
Cn1c(=O)cc2c3c(c(N4CCCCC4)ccc31)C(=O)c1ccccc1-2,82*,152*,147*,5,-40*,/,112*,143*,46*
CC(=O)C1=C(C)OC(N)=C(C#N)C1c1ccco1 (stereo not given),39*,59*,60*,2,-14,4,20,16,3
SMILES,GLD-1 TGE inh,MCL1-BIM inh,Bcl-xL primary,IDE cell inh,MEX-5 binding,IDE act,BCLXL inh confirm,MCL1 BIM confirm,GLD1 RNA confirm
CC(C)(C)[C@@H]1COC(=O)[C@H](Cc2ccc(F)cc2)CC/C=C\C[C@@H](CC(=O)N(CCO)Cc2ccccc2)C(=O)N1,6,/,/,1,/,2,/,/,/
CCN(CCn1cccn1)Cc1ccccc1OCC(O)CN1CCc2ccccc2C1 (stereo not given),-6,-17,-12,3,3,2,/,/,/
COC(=O)c1cc2c(C)cc3ccc(C)cn3c-2c1C(=O)OC,55*,99*,93*,0,-13,-1,75*,98*,41*
COc1ccc(/C=N/NC2=NS(=O)(=O)c3ccccc32)cc1,9,11,9,-2,2,-2,/,/,/
Cc1cccn2c(=O)c3cc(C#N)c(=NC(=O)c4cccs4)n(CCCOC(C)C)c3nc12,57*,74*,71*,8,-45*,-2,21,28,28
CCCCC(=O)Nc1ccc(NCc2ccc(C)s2)cc1,38*,-6,1,7,-2,3,/,/,4
O=C(O)c1ccc2c(c1)[C@@H]1C=CC[C@@H]1[C@H](c1ccccn1)N2,34*,86*,56*,-3,-100*,0,50*,85*,10
O=C(CSc1c2c(nc3ccccc13)CCCC2)NCc1ccco1,4,11,11,-1,3,0,/,/,/
O=c1c2ccccc2nc2n1CC/C2=C/N1CCN(c2cccc(C(F)(F)F)c2)CC1,42*,56*,50*,4,-3,3,20,16,2
Cc1ccc(N2CCN(c3ccc(NCc4nc5ccccc5n4C)cc3)CC2)cc1,63*,90*,74*,9,4,0,52*,48*,63*
C=CCNC(=O)/C(C#N)=C/c1ccccc1[N+](=O)[O-],31*,51*,45*,5,-2,-7,26,22,45*
